Results filed as inconclusive are left out. Entries that show only a call come without a potency. Values without a mark were called inactive. Active and inactive are the calls of the source. The call rests on the fitted dose curve.

This assay in a line: p53 small molecule agonists, cell-based qHTS assay with rat liver microsomes (AID 1963578). To be noted: HCT-116 p53RE-bla, beta-lactamase ratio, 16 h; series mostly up to 66 µM. The text has this:
U.S. Tox21 Program National Center for Advancing Translational Sciences [NCATS] Division of Preclinical Innovation [DPI] U.S. Environmental Protection Agency [EPA] National Institutes of Environmental Health Sciences [NIEHS] National Toxicology Program [NTP] U.S. Food and Drug Administration [FDA] Tox21 Assay Overview: p53, a tumor suppressor protein, is activated following cellular insult, including DNA damage and other cellular stresses. The activation of p53 regulates cell fate by inducing DNA repair, cell cycle arrest, apoptosis, or cellular senescence. The activation of p53, therefore, is a good indicator of DNA damage and other cellular stresses. […] The activation of the reporter gene under culture conditions can be detected by fluorescence intensity. This cell line was used to screen the Tox21 10K compound library in the condition of presence of rat liver microsomes and to identify agonists that activate the p53 signaling pathway after in vitro metabolic activation (Ooka et al., Archive of Toxicology 96:1975-1987, 2022).
Tox21 Assay Protocol Summary: The p53RE-bla cells were dispensed at 4,000cells/3ul/well in 1536-well black-clear bottom plates. After the assay plates were incubated at 37 C, 5% CO2 incubator for 5 hours, 23 nL of compounds dissolved in DMSO, positive controls or DMSO only was transferred to the assay plate. Following compound addition, 3 uL of rat liver microsomes (Molecular Toxicology, Boone, NC) at final concentration of 0.5 mg/mL and 1uL of Beta-Nicotinamide adenine dinucleotide 2-phosphate (NADPH) at final concentration of 0.5 mg/mL were transferred to the assay plate. The plates were incubated at 37 C for 16 hours. 1 uL of LiveBLAzer detection mixture was added to each well and the plates were incubated at room temperature in the dark for 2 h.
As for `CCCCN`, the Potency entry was “inactive”.

Regarding `CC(C)(C)C(=O)c1ccccc1`, the Potency result is “inactive”. `Nc1cc(Cl)c([N+](=O)[O-])cc1O`: the Potency result was “inactive”. Regarding `OC(CN1CCC(Cc2ccc(F)cc2)CC1)c1ccc(Cl)cc1` (stereo not given), the Potency result is “inactive”. Still for that read-out and setting: the result for `NC(=O)CCCCC1CCSS1` (stereo not given) reads “inactive”; that for `CCOC(=O)/C=C/c1ccccc1`, “inactive”. As for `O=C(N/N=C/c1ccccc1O)c1ccncc1`, the Potency result is “inactive”. Turning to `CCC(C)Nc1ccc(NC(C)CC)cc1` (stereo not given), the Potency result is “inactive”.

`CO[Si](OC)(c1ccccc1)c1ccccc1`: the Potency result is “inactive”. As to `CC(C)NCC(O)COc1ccc(CCOCC2CC2)cc1` (stereo not given), the Potency result is “inactive”.

As to `COC(=O)C1=C(C)NC(C)=C(C(=O)OCC(C)=O)C1c1ccccc1[N+](=O)[O-]` (stereo not given), the Potency entry is “inactive”. In the case of `CC(C)c1ccccc1N`, the Potency result was “inactive”. Still for that read-out and setting: next, `CCCCCCCCCCCC(=O)[O][Sn]([CH2]CCC)([CH2]CCC)[O]C(=O)CCCCCCCCCCC`: “inactive”. The same measure, in the same setting: the result for `CCC1OCC(COc2ccc(Oc3ccccc3)cc2)O1` (stereo not given) reads “inactive”; that for `CCCN(C1CCN(C(=O)C2CCNCC2)CC1)[C@@H]1CCc2ccc(OC)cc2C1`, “inactive”. `COc1nc(N)nc2c1ncn2[C@@H]1O[C@H](CO)[C@@H](O)[C@@H]1O`: the Potency entry is “inactive”. `O=C1CCc2ccc(OCCCCN3CCN(c4cccc(Cl)c4Cl)CC3)cc2N1`: the Potency entry was “inactive”. As to `NC[C@H]1O[C@H](O[C@H]2[C@H](O)[C@@H](O[C@H]3O[C@H](CO)[C@@H](O)[C@H](N)[C@H]3O)[C@H](N)C[C@@H]2N)[C@H](O)[C@@H](O)[C@@H]1O`, the activation is 6.15% [at 5.99 µM]. On the same count and under the same terms, next, `C=C/C=C/C=C/CCCCC`: 0.431% [at 13.6 µM]. On to `COc1cc2c(cc1OC)-c1cc(=Nc3c(C)cc(C)cc3C)n(C)c(=O)n1CC2`, for which the Potency result was “inactive”. On the same count and under the same terms, next, `Cc1cc(CCN2CCN(c3nsc4ccccc34)CC2)cc2c1NC(=O)CC2(C)C`: “inactive”.

On to `C[C@](N)(Cc1ccc(O)cc1)C(=O)O`, for which the activation is -3.92% [at 5.99 µM]. As for `Cc1cccc(Br)c1`, the Potency entry is “inactive”. As for `c1ccc(Cc2ccccc2)cc1`, the Potency result was “inactive”. The same measure, in the same setting: the result for `Oc1ccc(C2(c3ccc(O)c(C4CCCCC4)c3)CCCCC2)cc1C1CCCCC1` reads “inactive”; that for `Cc1c(NC(=O)c2cccnc2)c(=O)n(-c2ccccc2)n1C`, “inactive”. As for `CC(C)(C)CC(C)(C)c1ccc(OCCO)cc1`, the Potency result was “inactive”. Same read-out and setting: the result for `CC(Oc1c(Cl)cccc1Cl)C1=NCCN1` (stereo not given) reads “inactive”; that for `CN(C)CC/C=C1\c2ccccc2COc2ccccc21`, “inactive”; that for `CCS(=O)(=O)c1ccc(OC)c(C(=O)OC)c1`, “inactive”. The same measure, in the same setting: the result for `CC(C(=O)O)c1ccc(C(=O)c2cccs2)cc1` (stereo not given) reads “inactive”; that for `C=CC(C)(CCC=C(C)C)OC(=O)/C=C/c1ccccc1` (stereo not given), “inactive”.

As for `CC(=O)Nc1ccc(/C=N/NC(N)=S)cc1`, the Potency entry was “inactive”.

For the compound `COc1cc([N+](=O)[O-])ccc1N`, the Potency result was “inactive”. `CC(=O)Oc1cccc(C)c1`: the Potency result is “inactive”. Turning to `CN[C@H]1CC[C@@H](c2ccc(Cl)c(Cl)c2)c2ccc(S(N)(=O)=O)cc21`, the Potency result is “inactive”. As for `CN(CCCN1c2ccccc2CCc2ccccc21)CC(=O)c1ccc(Cl)cc1`, the Potency result is “inactive”. Still for that read-out and setting: next, `O=C(O)C1(C(=O)Nc2ccc(Cl)cc2Cl)CC1`: “inactive”; `CC1CN(c2ccccc2)NC1=O` (stereo not given): “inactive”. Turning to `C=C(C)C1CCC(C)(O)CC1` (stereo not given), the Potency result was “inactive”.

For the origin of these results see PubChem BioAssay (Tox21).
